# Experimental data: publication PMC5540273 (PLoS ONE, 2017)
# Several values for one entry are separate records, joined by “and”; a condition that tells them apart may be missing. Identical values can stand only once. Like-named read-outs stand apart in the source and are kept apart here.
# Legend:
# RIPK5 = settings: concentration: 1 μM, replicates: in singlicate, n = 1
# ROCK1 = settings: concentration: 1 μM, replicates: in singlicate, n = 1
# ROCK2 = settings: concentration: 1 μM, replicates: in singlicate, n = 1
# ROS1 = settings: concentration: 1 μM, replicates: in singlicate; n = 1
# [1] = test system: RPS6KA4(Kin.Dom.1-N-terminal); settings: concentration: 1 μM, replicates: in singlicate, n = 1
# [2] = test system: RPS6KA4(Kin.Dom.2-C-terminal); settings: concentration: 1 μM, replicates: in singlicate, n = 1
# [3] = test system: RPS6KA5(Kin.Dom.1-N-terminal); settings: concentration: 1 μM, replicates: in singlicate, n = 1
# [4] = test system: RPS6KA5(Kin.Dom.2-C-terminal); settings: concentration: 1 μM, replicates: in singlicate, n = 1
# [5] = test system: T1, RSK1(Kin.Dom.1-N-terminal); settings: concentration: 1 μM, replicates: in singlicate; n = 1
# T1 construct: gene RPS6KA1
# [6] = test system: T2, RSK1(Kin.Dom.2-C-terminal); settings: concentration: 1 μM, replicates: in singlicate, n = 1
# T2 construct: gene RPS6KA1
# [7] = test system: T3, RSK2(Kin.Dom.1-N-terminal); settings: concentration: 1 μM, replicates: in singlicate, n = 1
# T3 construct: gene RPS6KA3
# [8] = test system: T4, RSK2(Kin.Dom.2-C-terminal); settings: concentration: 1 μM, replicates: in singlicate, n = 1
# T4 construct: gene RPS6KA3
# [9] = test system: T5, RSK3(Kin.Dom.1-N-terminal); settings: concentration: 1 μM, replicates: in singlicate, n = 1
# T5 construct: gene RPS6KA2
# [10] = test system: T6, RSK3(Kin.Dom.2-C-terminal); settings: concentration: 1 μM, replicates: in singlicate, n = 1
# T6 construct: gene RPS6KA2
# [11] = test system: T7, RSK4(Kin.Dom.1-N-terminal); settings: concentration: 1 μM, replicates: in singlicate, n = 1
# T7 construct: gene RPS6KA6
# [12] = test system: T8, RSK4(Kin.Dom.2-C-terminal); settings: concentration: 1 μM, replicates: in singlicate, n = 1
# T8 construct: gene RPS6KA6
# S6K1 = settings: concentration: 1 μM, replicates: in singlicate, n = 1
# SBK1 = settings: concentration: 1 μM, replicates: in singlicate, n = 1
# SGK2 = settings: concentration: 1 μM, replicates: in singlicate; n = 1
# SGK3 = settings: concentration: 1 μM, replicates: in singlicate, n = 1
# 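Also: KINOMEscan kinase panel screen.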
structure (smiles),measurement,setting,value
Cn1cc(-c2ccc3c(c2)CCN3C(=O)Cc2ccccc2Cl)c2c(N)ncnc21 [GSK2608885],%Inh,RIPK5,13%
same,%Inh,ROCK1,1%
same,%Inh,ROCK2,0%
same,%Inh,ROS1,86%
same,%Inh,[1],36%
same,%Inh,[2],0%
same,%Inh,[3],32%
same,%Inh,[4],3%
same,%Inh,[5],99.2%
same,%Inh,[6],30%
same,%Inh,[7],0%
same,%Inh,[8],23%
same,%Inh,[9],87%
same,%Inh,[10],12%
same,%Inh,[11],0%
same,%Inh,[12],18%
same,%Inh,S6K1,14%
same,%Inh,SBK1,25%
same,%Inh,SGK2,0%
same,%Inh,SGK3,3%
CN1c2ccc(CNc3ccc(F)cc3)cc2-c2c(cnn2C)S1(=O)=O,%Inh,RIPK5,4%
same,%Inh,ROCK1,0%
same,%Inh,ROCK2,0%
same,%Inh,ROS1,4%
same,%Inh,[1],0%
same,%Inh,[2],0%
same,%Inh,[3],0%
same,%Inh,[4],0%
same,%Inh,[5],0%
same,%Inh,[6],14%
same,%Inh,[7],23%
same,%Inh,[8],41%
same,%Inh,[9],3%
same,%Inh,[10],8%
same,%Inh,[11],5%
same,%Inh,[12],0%
same,%Inh,S6K1,0%
same,%Inh,SBK1,0%
same,%Inh,SGK2,100%
same,%Inh,SGK3,0%
COc1ccc(S(=O)(=O)NC2CCN(c3cc(C)nc(Nc4cccc(C#N)c4)n3)CC2)cc1.O=C(O)C(F)(F)F [GSK1653539],%Inh,RIPK5,0%
same,%Inh,ROCK1,0%
same,%Inh,ROCK2,0%
same,%Inh,ROS1,16%
same,%Inh,[1],0%
same,%Inh,[2],0%
same,%Inh,[3],2%
same,%Inh,[4],23%
same,%Inh,[5],8%
same,%Inh,[6],0%
same,%Inh,[7],0%
same,%Inh,[8],0%
same,%Inh,[9],1%
same,%Inh,[10],0%
same,%Inh,[11],0%
same,%Inh,[12],21%
same,%Inh,S6K1,0%
same,%Inh,SBK1,0%
same,%Inh,SGK2,0%
same,%Inh,SGK3,4%
Cl.Cl.Cl.Fc1ccc(-c2ncn(C3CCNCC3)c2-c2ccnc(Nc3ccccc3)n2)cc1 [SB-238039],%Inh,RIPK5; 1 µM,82% and 61%
same,%Inh,ROCK1; 1 µM,27% and 0%
same,%Inh,ROCK2; 1 µM,32% and 9%
same,%Inh,ROS1,0%
same,%Inh,[1]; 1 µM,16% and 4%
same,%Inh,[2]; 1 µM,0% and 4%
same,%Inh,[3]; 1 µM,36% and 11%
same,%Inh,[4]; 1 µM,23% and 0%
same,%Inh,[5],0%
same,%Inh,[6]; 1 µM,64% and 35%
same,%Inh,[7]; 1 µM,41% and 35%
same,%Inh,[8]; 1 µM,16% and 0%
same,%Inh,[9]; 1 µM,0% and 15%
same,%Inh,[10]; 1 µM,18% and 32%
same,%Inh,[11]; 1 µM,19% and 0%
same,%Inh,[12]; 1 µM,88% and 80%
same,%Inh,S6K1; 1 µM,5% and 0%
same,%Inh,SBK1; 1 µM,36% and 0%
same,%Inh,SGK2,2%
same,%Inh,SGK3; 1 µM,8% and 12%
CCc1ccnc(/C=C/c2n[nH]c3cc(Sc4ccccc4C(=O)NC)ccc23)c1,%Inh,RIPK5,0%
same,%Inh,ROCK1,0%
same,%Inh,ROCK2,0%
same,%Inh,ROS1,19%
same,%Inh,[1],0%
same,%Inh,[2],0%
same,%Inh,[3],0%
same,%Inh,[4],0%
same,%Inh,[5],0%
same,%Inh,[6],3%
same,%Inh,[7],8%
same,%Inh,[8],0%
same,%Inh,[9],13%
same,%Inh,[10],6%
same,%Inh,[11],18%
same,%Inh,[12],12%
same,%Inh,S6K1,6%
same,%Inh,SBK1,16%
same,%Inh,SGK2,0%
same,%Inh,SGK3,24%
O=c1cc(N2CCOCC2)nc2n(Cc3cccc(Cl)c3Cl)c(C3CC3)nn12 [GSK2358994],%Inh,RIPK5,7%
same,%Inh,ROCK1,0%
same,%Inh,ROCK2,0%
same,%Inh,ROS1,0%
same,%Inh,[1],0%
same,%Inh,[2],16%
same,%Inh,[3],0%
same,%Inh,[4],0%
same,%Inh,[5],0%
same,%Inh,[6],17%
same,%Inh,[7],0%
same,%Inh,[8],18%
same,%Inh,[9],0%
same,%Inh,[10],17%
same,%Inh,[11],0%
same,%Inh,[12],21%
same,%Inh,S6K1,15%
same,%Inh,SBK1,0%
same,%Inh,SGK2,20%
same,%Inh,SGK3,0%
O=C(NCCNc1ccnc(Nc2ccc(F)cc2)n1)c1cc2ccccc2s1 [GSK1379874],%Inh,RIPK5,0%
same,%Inh,ROCK1,29%
same,%Inh,ROCK2,30%
same,%Inh,ROS1,15%
same,%Inh,[1],0%
same,%Inh,[2],0%
same,%Inh,[3],4%
same,%Inh,[4],0%
same,%Inh,[5],26%
same,%Inh,[6],0%
same,%Inh,[7],0%
same,%Inh,[8],0%
same,%Inh,[9],0%
same,%Inh,[10],0%
same,%Inh,[11],0%
same,%Inh,[12],1%
same,%Inh,S6K1,0%
same,%Inh,SBK1,0%
same,%Inh,SGK2,0%
same,%Inh,SGK3,0%
C[C@@H](Oc1cc(-n2cnc3ccc(NC(=O)NC(C)(C)C)cc32)sc1C(N)=O)c1ccccc1Cl [GSK346294],%Inh,RIPK5,10%
same,%Inh,ROCK1,4%
same,%Inh,ROCK2,17%
same,%Inh,ROS1,33%
same,%Inh,[1],11%
same,%Inh,[2],0%
same,%Inh,[3],13%
same,%Inh,[4],14%
same,%Inh,[5],0%
same,%Inh,[6],15%
same,%Inh,[7],0%
same,%Inh,[8],11%
same,%Inh,[9],0%
same,%Inh,[10],9%
same,%Inh,[11],0%
same,%Inh,[12],26%
same,%Inh,S6K1,0%
same,%Inh,SBK1,0%
same,%Inh,SGK2,10%
same,%Inh,SGK3,19%
O=C(Nc1n[nH]c2cc(-c3cccc(F)c3)ccc12)C1CC1 [SB-735464],%Inh,RIPK5,23%
same,%Inh,ROCK1,18%
same,%Inh,ROCK2,4%
same,%Inh,ROS1,16%
same,%Inh,[1],0%
same,%Inh,[2],9%
same,%Inh,[3],0%
same,%Inh,[4],24%
same,%Inh,[5],1%
same,%Inh,[6],26%
same,%Inh,[7],0%
same,%Inh,[8],15%
same,%Inh,[9],2%
same,%Inh,[10],0%
same,%Inh,[11],9%
same,%Inh,[12],17%
same,%Inh,S6K1,49%
same,%Inh,SBK1,21%
same,%Inh,SGK2,0%
same,%Inh,SGK3,13%
Cc1nnc(-c2ccc3ncc(-c4ccc(S(C)=O)cc4)n3c2)o1 (centres unmarked),%Inh,RIPK5,21%
same,%Inh,ROCK1,28%
same,%Inh,ROCK2,9%
same,%Inh,ROS1,0%
same,%Inh,[1],0%
same,%Inh,[2],9%
same,%Inh,[3],0%
same,%Inh,[4],2%
same,%Inh,[5],0%
same,%Inh,[6],27%
same,%Inh,[7],7%
same,%Inh,[8],4%
same,%Inh,[9],0%
same,%Inh,[10],31%
same,%Inh,[11],0%
same,%Inh,[12],19%
same,%Inh,S6K1,0%
same,%Inh,SBK1,0%
same,%Inh,SGK2,13%
same,%Inh,SGK3,0%
